High-throughput results as filed in PubChem.
esBAF inh: blocks esBAF chromatin remodeling in mouse ES cells; Bmi1-luciferase knock-in reporter, 24 h; 100% = twice the neutral-well signal; reporter increase, % at 12.5 µM; 350,000 compounds, 2% hits; in the data active = activation above about 40%;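 note: a rise in the Bmi1 reporter signal indicates esBAF inhibition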
Jurkat NFkB inh: lowers PMA/ionomycin-induced NF-kB signal in Jurkat cells; AID 435003; inhibition, % at 4 µM; PMA/ionomycin-induced NF-kB luciferase reporter, luminescence; 330,000 compounds, 0.53% hits; in the data active = inhibition above about 50%
Gli-Sufu antag: antagonists of Gli-Sufu signaling | 340,000 compounds, 0.74% hits | AID 588413 | inhibition, % at 5 µM | Sufu-KO-LIGHT fibroblasts, Gli luciferase reporter luminescence;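 active = inhibition above about 55%, limit read from the data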
SMARCA2 activ: increases SMARCA2 function in MMTV reporter cells | MG213 cells, MMTV-luciferase reporter, dexamethasone, overnight | activation, % at 9.1 µM | 370,000 compounds, 1% hits; in the data active = activation above about 7.8%
697 NFkB inh: lowers PMA/ionomycin-induced NF-kB signal in 697 B cells | 697 B-cell NF-kB luciferase reporter, 16 h | inhibition, % at 4 µM | 330,000 compounds, 0.33% hits | AID 435022; in the data active = inhibition above about 35%
Jurkat NFkB conf: lowers PMA/ionomycin-induced NF-kB signal in Jurkat cells | shares compounds with Jurkat NFkB inh | Jurkat NF-kB luciferase, 16 h | inhibition, % at 4 µM | 2,700 compounds, 27% hits | AID 435020;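 active = inhibition reaching about 45% at 4 µM in either replicate, limit read from the data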
Hits are given with their value; 0 = inactive; - = not tested or not shown. Compounds with a hit are over-represented: about 3.3% of the library has one in this group of screens.

SMILES | esBAF inh | Jurkat NFkB inh | Gli-Sufu antag | SMARCA2 activ | 697 NFkB inh | Jurkat NFkB conf
CCOc1ccccc1-n1c(CN2CCN(C(=O)c3ccco3)CC2)nc2ccccc2c1=O | - | 95.3 | 0 | 0 | 0 | 0
C[C@@H]1CN([C@@H](C)CO)C(=O)c2cc(N(C)C)ccc2O[C@H]1CN(C)S(=O)(=O)c1cn(C)cn1 | 0 | - | - | - | - | -
CCOc1ccc(Nc2cc(C)nc(-n3nc(C)cc3C)n2)cc1 | 0 | 54 | 0 | 0 | 0 | 57
COc1ccc(C=NNc2nc3ccccc3s2)cc1 | 0 | - | 0 | 0 | - | -
Cc1ccc(C2=NN(C(=O)CSc3nccn3C)C(c3ccco3)C2)cc1 (stereo not given) | 0 | 63 | 0 | 0 | 0 | 0
Clc1ccccc1/C=N/NC1=Nc2cccc3cccc1c23 | - | 0 | 0 | 0 | 0 | 0
CO[C@H]1CN(C)C(=O)c2ccc(NC(=O)C3CC3)cc2OC[C@H](C)N(Cc2cccnc2)C[C@@H]1C | 0 | - | - | - | - | -
Cc1cccc(N2CCCC2=Nc2ccc(Br)cc2C#N)c1 | 0 | 62 | 0 | 0 | 0 | 0
CCCN1CCC(=NNc2ccc(S(=O)(=O)N(CC)CC)cc2[N+](=O)[O-])CC1 | - | 59 | 0 | 0 | 0 | 0
COc1ccc(S(=O)(=O)N(C)C[C@@H]2Oc3ccc(NC(=O)Nc4ccc(C(F)(F)F)cc4)cc3CC(=O)N([C@@H](C)CO)C[C@@H]2C)cc1 | 0 | - | - | - | - | -
COc1ccc2c(c1)CCc1c(C(=O)NC3CCCCC3)noc1-2 | 0 | 0 | 0 | 0 | 0 | 0
COC(=O)C1CCN(C(=O)COC(=O)c2ccc3[nH]c4c(c3c2)CCCC4)CC1 | 0 | 0 | 0 | 0 | 0 | -
CN1/C(=C\C(=O)c2cccnc2)C(C)(C)c2ccccc21 | - | 0 | 0 | 0 | 0 | -
CCC(=NCCc1c(C)[nH]c2ccc(OC(F)(F)F)cc12)C1=C(O)CC(c2ccccc2)CC1=O (stereo not given) | - | 67 | 0 | 0 | 0 | 0
COc1ccccc1-[n+]1c(C)cc(/C=C2\Sc3ccccc3N2C)cc1C | 0 | 93 | 85 | 0 | 0 | 0
O=C(NC1C=CS(=O)(=O)C1)c1sc2ccccc2c1Cl (stereo not given) | 0 | 56 | 0 | 0 | 0 | 0
O=C(NCc1ccccc1)c1noc2c1CCCC2 | 0 | 0 | 0 | 0 | 0 | -
CC(C)CC[n+]1ccccc1/C=C/c1ccc(N(C)C)cc1 | 0 | 90 | 88 | 0 | 0 | 49
COc1ccc(OC)c(Nc2cc(C)nc3ccccc23)c1 | 0 | 66.8 | 0 | 0 | 0 | 0
FC(F)(F)c1nc(-c2ccncc2)ncc1-c1nnnn1-c1ccccc1 | - | 0 | 0 | 0 | 0 | -
Cc1cc(N(C)C)ccc1N=Nc1ccc2ncccc2c1 | 0 | 0 | 0 | 0 | 0 | 0
O=C(Nc1ccccc1Cl)N1[C@@H]2CNc3ccccc3[C@@H]2[C@@H]1CO | 0 | - | - | - | - | -
Cc1cccc(C(=O)Nc2sc3c(c2C#N)CCCCC3)c1 | 0 | 0 | 0 | 0 | 0 | 0
COCC(=O)Nc1ccc2c(c1)OC[C@H](C)N(C(=O)C1CCCC1)C[C@@H](C)[C@H](OC)CN(C)C2=O | 0 | - | - | - | - | -
CCn1c(O)c(/C=C2\C=Nc3ccccc32)sc1=Nc1ccc(C)cc1 | 0 | 62 | 0 | 0 | 0 | 0
SMILES | esBAF inh | Jurkat NFkB inh | Gli-Sufu antag | SMARCA2 activ | 697 NFkB inh | Jurkat NFkB conf
CCOC(=O)N1CCC(NC(=O)c2cc3cc4cc(OC)ccc4nc3o2)CC1 | 0 | 0 | 0 | 0 | 0 | -
COc1ccc(C2=Nn3c(nnc3-c3ccccc3)SC2)cc1OC | 0 | 0 | 0 | 0 | 0 | -
CO[C@H]1CC[C@H]2CCN(C)C(=O)[C@@H](C)N(C)C(=O)c3cc(C#N)ccc3OC[C@H]1O2 | 0 | - | - | - | - | -
CCCN(C)C[C@H]1Oc2ncc(C#CCN(C)C)cc2C(=O)N([C@@H](C)CO)C[C@@H]1C | 0 | - | - | - | - | -
Cc1cc2oc3ccc(NCCCn4ccnc4)cc3c(=O)c2cc1C | 0 | 0 | 0 | 0 | 0 | 0
Cc1ccc(CN=C2Nc3ccccc3CS2)cc1 | 0 | 0 | 0 | 0 | 0 | 0
O=C(Nc1ccccc1)C(=O)Nc1ccc2c(c1)N(C(=O)C1CC1)CCC2 | - | 0 | 0 | 0 | 0 | 0
CC[n+]1ccccc1/C=C1\Sc2ccc(C)cc2N1C | 0 | 69 | - | 0 | 0 | 0
CCC(NC(=O)NCc1ccc2c(c1)OCO2)(C(F)(F)F)C(F)(F)F | 0 | 0 | 0 | 0 | 0 | -
O=C(N/N=C/c1ccc2c(c1)OCO2)c1cc(-c2ccncc2)nc2ccccc12 | - | 57 | 0 | 0 | 0 | 0
C[C@H](CO)N1C[C@H](C)[C@H](CN(C)C(=O)c2ccccn2)Oc2ncc(C3=CCCC3)cc2C1=O | 0 | - | - | - | - | -
CC(=O)Oc1ccc(-c2csc(Nc3cccc(C)n3)n2)cc1 | 65 | 0 | 0 | 0 | 0 | 0
CN(C)C(=O)c1ccc(-c2ccc3c(c2)[C@H]2[C@H](CCN2Cc2cncnc2)[C@H](CO)N3)cc1 | 0 | - | - | - | - | -
COc1ccc(C(=O)Nc2nc3ccc(S(C)(=O)=O)cc3s2)cc1 | - | 0 | 0 | 0 | 0 | -
COc1ccc2oc(C(=O)Nc3ccccn3)c(C)c2c1 | 0 | 0 | 0 | 0 | 0 | 0
c1ccc(COc2ccc(OCCCN3CCCCC3)cc2)cc1 | 0 | 0 | 0 | 0 | 0 | -
CC(C)(C)C(=O)Nc1ccc(NC(=O)c2ccco2)nc1 | 0 | 78 | 80 | 0 | 0 | 88
Cc1ccc(C2(C(F)(F)F)NC(=O)N3CCCN=C3S2)cc1 (stereo not given) | 0 | 52 | 0 | 0 | 0 | 0
Cc1cc(NCCCn2ccnc2)n2ncc(-c3ccc(Cl)cc3)c2n1 | 0 | 0 | 0 | 0 | 0 | 0
O=C(Nc1ccc(F)cc1)c1ccc(CN2CCc3ccccc3C2)cc1 | 0 | 58 | 0 | 0 | 0 | 0
CC(=O)Nc1ccc(NC(=O)C(C)Oc2ccc(Cl)cc2Cl)cc1 (stereo not given) | - | 0 | 0 | 0 | 0 | -
CC(C)Cn1c(/C=C/c2ccccc2)nc2ccccc21 | - | 0 | 0 | 0 | 0 | -
CO[C@@H]1CN(C)C(=O)c2cc(NC(C)=O)ccc2OC[C@@H](C)N(Cc2ccccn2)C[C@@H]1C | 0 | - | - | - | - | -
CC(C)CC#Cc1cnc2c(c1)C(=O)N([C@@H](C)CO)C[C@H](C)[C@@H](CN(C)C(=O)C1CCOCC1)O2 | 0 | - | - | - | - | -
O=C(Nc1nc(-c2nc3ccccc3s2)cs1)C1CC1 | 0 | 0 | 0 | 0 | 0 | 0
SMILES | esBAF inh | Jurkat NFkB inh | Gli-Sufu antag | SMARCA2 activ | 697 NFkB inh | Jurkat NFkB conf
CCOC(=O)C1CCN(C(=O)c2ccccc2NC(=O)c2ccc(Br)cc2)CC1 | - | 0 | 0 | 0 | 0 | -
O=C(Nc1ccc(N2CCCCC2)cc1)c1ccc(F)cc1 | 0 | 0 | 0 | 0 | 0 | 0
O=C(NCc1ccco1)C1CC(c2ccc(C(F)(F)F)cc2)=NO1 (stereo not given) | 0 | 50 | 0 | 0 | 0 | 0
COc1cc(OC)cc(C(=O)N/N=C/c2ccc(OC)c(COc3ccc(F)cc3)c2)c1 | - | 52.0 | 0 | 0 | 0 | 0
N=c1c2c(-c3ccccc3)c(-c3ccccc3)n(Cc3ccco3)c2ncn1CCCO | - | 56 | 0 | 0 | 0 | 0
CN(C)c1ccc(/C=C/c2ccncc2)cc1 | 0 | - | 0 | 0 | - | -
